Here are results for 8 compounds from PubChem BioAssay (NCI).

About 83,000 compounds went through this panel and 20% of them were active in at least one assay; those are over-represented in the sample as a whole.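 How to read the values: 0–100, growth inhibition (40 = 60% inhibited); 0, no net growth; -100 to 0, cell death (-40 = 40% of starting cells died; -100 = all dead).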 Unmarked numbers belong to inactive results. Calls of active or inactive are those of the source. Rule for the calls: active = growth percent below 10; inactive = the rest.

What all share (experiment): NCI-60 one-dose screen, 48 h (100 = growth as untreated, 0 = no growth, -100 = all killed)
One assay deals with K-562 leukemia. Particulars: 10 µM unless noted.
For the next assay, the system named is MALME-3M melanoma. To be noted: 10 µM unless noted.
Another assay concerns MDA-MB-231 breast. Particulars: 10 µM unless noted.
A further assay relates to RXF 393 renal. To be noted: 10 µM unless noted.
The test system of a further assay is SF-268 CNS. Particulars: 10 µM unless noted.
The next assay concerns SF-295 CNS. Particulars: 10 µM unless noted.
The next assay relates to SF-539 CNS. Particulars: 10 µM unless noted.
For the next assay, the system named is UACC-257 melanoma. To be noted: 10 µM unless noted.
For the next assay, the system named is M14 melanoma. Particulars: 10 µM unless noted.
The subject of the next assay is HCT-15 colon. To be noted: 10 µM unless noted.
The subject of the next assay is HT29 colon. To be noted: 10 µM unless noted.
In another assay the test system is SNB-75 CNS. To be noted: 10 µM unless noted.
The next assay concerns SNB-19 CNS. Particulars: 10 µM unless noted.
A further assay deals with U251 CNS. To be noted: 10 µM unless noted.
For another assay, the system named is PC-3 prostate. Particulars: 10 µM unless noted.
For the next assay, the system named is SK-MEL-5 melanoma. Particulars: 10 µM unless noted.
A further assay relates to UACC-62 melanoma. Particulars: 10 µM unless noted.
Another assay relates to LOX IMVI melanoma. To be noted: 10 µM unless noted.
Another assay concerns SK-MEL-28 melanoma. Particulars: 10 µM.
A further assay concerns SK-MEL-2 melanoma. To be noted: 10 µM unless noted.

On to `CC(=S)NC(=O)C(=O)/C=C1/NC(=O)C(=O)S1`, for which the growth with K-562 leukemia was 110%; in the assay on MALME-3M melanoma, 107%; in the assay on MDA-MB-231 breast, 103%; in the assay on RXF 393 renal, 110%; in the assay with SF-268 CNS, 100%; with SF-295 CNS, 101%. The growth in the assay on SF-539 CNS was 102%; in the assay on UACC-257 melanoma, 108%; in the assay with M14 melanoma it was 106%; in the assay on HCT-15 colon, 102%; with HT29 colon, 110%; with SNB-75 CNS it was 95.5%. Also, the growth is 106% in the assay on SNB-19 CNS; 111% in the assay with U251 CNS; 99.6% with PC-3 prostate; 104% in the assay with SK-MEL-5 melanoma; 99.9% with UACC-62 melanoma; 99.7% with LOX IMVI melanoma. Further, the values for the growth in the assay on SK-MEL-28 melanoma and in the assay with SK-MEL-2 melanoma were 106% and 103%, respectively.
In the case of `FC(F)(F)c1cccc(Nc2nc3ccccc3nc2Nc2cccc(C(F)(F)F)c2)c1`, the growth was -19.6% (active) in the assay with K-562 leukemia; -81.6% (active) in the assay with MALME-3M melanoma; -56.3% (active) with MDA-MB-231 breast; -89.6% (active) in the assay on RXF 393 renal; -9.63% (active) in the assay with SF-268 CNS; -78.9% (active) in the assay on SF-295 CNS. Further, the growth in the assay with SF-539 CNS is -78.7% (active); in the assay on UACC-257 melanoma, -75.1% (active); in the assay with M14 melanoma it was -69.9% (active); with HCT-15 colon, 2.32% (active); with HT29 colon, -53.7% (active); with SNB-75 CNS, -92.3% (active). For the same compound, the growth in the assay with SNB-19 CNS is 7.81% (active); with U251 CNS, -34% (active); with PC-3 prostate, 15.4%; with SK-MEL-5 melanoma, -95.6% (active); with UACC-62 melanoma, -62.6% (active); with LOX IMVI melanoma, -79.4% (active). Further, the growth in the assay with SK-MEL-28 melanoma was -85.5% (active).
For the compound `COc1ccc(-c2nc(-c3ccccn3)c(-c3ccccn3)n2CC(C)C)cc1OC1CCCC1`, the growth was 10.4% in the assay on K-562 leukemia; 16.5% in the assay with MALME-3M melanoma; 30.8% in the assay with MDA-MB-231 breast; 19.3% in the assay with RXF 393 renal; 19% in the assay on SF-268 CNS; 8.48% (active) in the assay on SF-295 CNS. Further, the growth with SF-539 CNS was 39%; in the assay with UACC-257 melanoma, 28.8%; in the assay on M14 melanoma it was 20.9%; in the assay with HCT-15 colon it was 33.9%; with HT29 colon, 12.2%; with SNB-75 CNS it was 20.5%. The growth is 24.2% in the assay with SNB-19 CNS; 11.1% with U251 CNS; 12.6% in the assay with PC-3 prostate; 15.5% with SK-MEL-5 melanoma; 9.71% (active) in the assay on UACC-62 melanoma; 20.8% with LOX IMVI melanoma. Besides, in the assay with SK-MEL-28 melanoma, the growth was 35.9%.
As for `CCN1C(=O)N(CC)C2Nn3c(s/c(=C\c4ccccc4F)c3=O)=NC21` (stereo not given), the growth with K-562 leukemia is 15.9%; with MALME-3M melanoma, 78.4%; with MDA-MB-231 breast, 35.1%; in the assay with RXF 393 renal, 36.7%; with SF-268 CNS, 54.9%; in the assay with SF-295 CNS, 14.9%. The growth is 11.6% with SF-539 CNS; 65.2% in the assay on UACC-257 melanoma; 23.3% in the assay with M14 melanoma; 26.5% in the assay on HCT-15 colon; 17.4% in the assay with HT29 colon; 55.1% with SNB-75 CNS. For the same compound, the growth with SNB-19 CNS was 45.5%; with U251 CNS it was 26.1%; in the assay with PC-3 prostate, 39.6%; in the assay with SK-MEL-5 melanoma, 33.9%; with UACC-62 melanoma it was 36.7%; with LOX IMVI melanoma it was 44.3%. For the same compound, the growth with SK-MEL-28 melanoma was 54.2%.
As to `COc1ccc(C2C3=C(COC3=O)N(CCO)c3cc4c(cc32)CCC4)cc1OC` (stereo not given), the growth in the assay on K-562 leukemia was 14.7%; in the assay with MALME-3M melanoma, 42.8%; with MDA-MB-231 breast it was 24.7%; in the assay with RXF 393 renal it was -42.7% (active); with SF-268 CNS it was 49.1%; in the assay with SF-295 CNS, -2.08% (active). The growth was -20.4% (active) in the assay on SF-539 CNS; 43.6% in the assay on UACC-257 melanoma; -18.4% (active) with M14 melanoma; 21.8% with HCT-15 colon; -3.07% (active) with HT29 colon; -28% (active) with SNB-75 CNS. For the same compound, the growth in the assay on SNB-19 CNS was 27.8%; with U251 CNS, 20%; with PC-3 prostate it was 23.4%; with SK-MEL-5 melanoma, 28%; in the assay on UACC-62 melanoma it was 36.7%; with LOX IMVI melanoma, 44%.
As for `CCCCC1COc2cccc3c2N1C=C/C3=C\C(=O)N(C)c1ccccc1` (stereo not given), the growth with K-562 leukemia is 26.2%; in the assay with MALME-3M melanoma, 59.9%; in the assay with MDA-MB-231 breast, 62.9%; in the assay with RXF 393 renal, 89.6%; in the assay with SF-268 CNS, 70.4%; in the assay on SF-295 CNS, 52.2%. Besides, the growth with SF-539 CNS is 84%; with UACC-257 melanoma, 53%; in the assay with M14 melanoma it was 65.1%; in the assay on HCT-15 colon, 86.3%; in the assay with HT29 colon, 49.7%; in the assay on SNB-75 CNS, 72.1%. Moreover, the growth in the assay with SNB-19 CNS is 52.3%; in the assay with U251 CNS, 33.9%; in the assay with PC-3 prostate, 51.2%; in the assay with SK-MEL-5 melanoma it was 13.4%; with UACC-62 melanoma, 36%; in the assay on LOX IMVI melanoma, 51.2%. The growth in the assay with SK-MEL-28 melanoma is 75%; in the assay on SK-MEL-2 melanoma, 71.1%.
Consider `O=c1c2cccc(F)c2sc2c(N3CCNCC3)nc3ccccc3c12`, for which the growth is -42.1% (active) with K-562 leukemia; 53.5% in the assay with MALME-3M melanoma; 34.6% with MDA-MB-231 breast; 42.4% in the assay with RXF 393 renal; 41.4% in the assay on SF-268 CNS; 74.6% with SF-295 CNS. The growth is 48.9% in the assay with SF-539 CNS; 8.99% (active) in the assay with UACC-257 melanoma; -27.4% (active) in the assay on M14 melanoma; 5.87% (active) in the assay on HCT-15 colon; -45.4% (active) in the assay on HT29 colon; 35.3% with SNB-75 CNS. The growth in the assay with SNB-19 CNS was 46.5%; in the assay with U251 CNS, 10.3%; with PC-3 prostate it was 39.8%; in the assay with SK-MEL-5 melanoma, 56.2%; with UACC-62 melanoma, 54%; in the assay with LOX IMVI melanoma, 19.9%. Also, the growth is 69.1% in the assay on SK-MEL-28 melanoma and 95% in the assay with SK-MEL-2 melanoma.
For the compound `OC(CNC1CCCCC1)Cn1c2ccc(I)cc2c2cc(I)ccc21` (stereo not given), the growth with K-562 leukemia is 54.4%; with MALME-3M melanoma, 68.9%; in the assay on MDA-MB-231 breast, 56.3%; in the assay with RXF 393 renal it was 78.3%; in the assay on SF-268 CNS, 91.8%; with SF-295 CNS, 47.2%. Besides, the growth was 77.5% with SF-539 CNS; 84.8% in the assay with UACC-257 melanoma; 68.7% in the assay with M14 melanoma; 65.7% in the assay with HCT-15 colon; 95.7% with HT29 colon; 50.4% in the assay on SNB-75 CNS. Further, the growth was 86% with SNB-19 CNS; 72.6% with U251 CNS; 62.5% with PC-3 prostate; 67.7% with SK-MEL-5 melanoma; 64.8% in the assay on UACC-62 melanoma; 77.4% in the assay with LOX IMVI melanoma. Besides, the growth was 81.3% in the assay with SK-MEL-28 melanoma and 97% with SK-MEL-2 melanoma.
